# Values without a mark were called inactive. Inconclusive results are not listed. Entries that show only a call come without a potency. Active and inactive are the calls of the source. Unless noted, calls follow the shape of the dose curve; as a rule, active = well fitted curve in the direction sought with a large enough effect; inconclusive = small, poorly fitted or top-dose-only effect, or another doubt; inactive = no such curve, though single readings can be large; an effect the other way counts as inactive or inconclusive.
# Key:
# [1] = target: Glucocorticoid receptor (Homo sapiens) (UniProt P04150); assay: GR-GFP Redistribution (AID 450;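 active = compounds whose dose series gives a full or clear partial fitted curve of increased nuclear translocation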; also: potency is read from the fitted curve at half-maximal effect); conditions: U2OS GR-GFP nuclear translocation, laser cytometry, 2 h
# ATS189 = assay: qHTS profiling for inhibitors of Plasmodium falciparum proliferation (AID 504749); also: nearly all actives have a fitted effect of over 60% in size; also: potency is read from the fitted curve at half-maximal effect; conditions: P. falciparum in erythrocytes, SYBR Green DNA, 72 h; series mostly up to 12.8 µM
# Procedure, shortened: (§1)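 Each compound contacts P. falciparum-infected red blood cells for 72 h at 37 C; lysis buffer (Tris, EDTA, saponin, Triton X, SYBR Green I) is added and fluorescence measured next morning; values normalized to controls.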
# ATS95 = assay: as above; conditions: P. falciparum in erythrocytes, SYBR Green DNA, 72 h; series mostly up to 12.8 µM
# Procedure, shortened: as §1
# CP194 = assay: as above; conditions: P. falciparum in erythrocytes, SYBR Green DNA, 72 h; series mostly up to 12.8 µM
# Procedure, shortened: as §1
# CP201 = assay: as above; conditions: P. falciparum in erythrocytes, SYBR Green DNA, 72 h; series mostly up to 12.8 µM
# Procedure, shortened: as §1
# CP237 = assay: as above; conditions: P. falciparum in erythrocytes, SYBR Green DNA, 72 h; series mostly up to 12.8 µM
# Procedure, shortened: as §1
# CP250 = assay: as above; conditions: P. falciparum in erythrocytes, SYBR Green DNA, 72 h; series mostly up to 12.8 µM
# Procedure, shortened: as §1
# CP266 = assay: as above; conditions: P. falciparum in erythrocytes, SYBR Green DNA, 72 h; series mostly up to 12.8 µM
# Procedure, shortened: as §1
# CP286 = assay: as above; conditions: P. falciparum in erythrocytes, SYBR Green DNA, 72 h; series mostly up to 12.8 µM
# Procedure, shortened: as §1
# CP315 = assay: as above; conditions: P. falciparum in erythrocytes, SYBR Green DNA, 72 h; series mostly up to 12.8 µM
# Procedure, shortened: as §1
# DIV17 = assay: as above; conditions: P. falciparum in erythrocytes, SYBR Green DNA, 72 h; series mostly up to 12.8 µM
# Procedure, shortened: as §1
# GB4 = assay: as above; conditions: P. falciparum in erythrocytes, SYBR Green DNA, 72 h; series mostly up to 12.8 µM
# Procedure, shortened: as §1
# HB3 = assay: as above; conditions: P. falciparum in erythrocytes, SYBR Green DNA, 72 h; series mostly up to 12.8 µM
# Procedure, shortened: as §1
# P93_24 = assay: as above; conditions: P. falciparum in erythrocytes, SYBR Green DNA, 72 h; series mostly up to 12.8 µM
# Procedure, shortened: as §1
# P94_40 = assay: as above; conditions: P. falciparum in erythrocytes, SYBR Green DNA, 72 h; series mostly up to 12.8 µM
# Procedure, shortened: as §1
# PAD = assay: as above; conditions: P. falciparum in erythrocytes, SYBR Green DNA, 72 h; series mostly up to 12.8 µM
# Procedure, shortened: as §1
# TAB109 = assay: as above; conditions: P. falciparum in erythrocytes, SYBR Green DNA, 72 h; series mostly up to 12.8 µM
# Procedure, shortened: as §1
# TAB165 = assay: as above; conditions: P. falciparum in erythrocytes, SYBR Green DNA, 72 h; series mostly up to 12.8 µM
# Procedure, shortened: as §1
# [2] = S16 Schwann cell viability assay (CellTiter-Glo assay) (AID 624031); conditions: S16 rat Schwann cells viability, 24 h; series mostly up to 25.7 µM;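 also: native untransfected S16 rat Schwann cells; cellular ATP luminescence as a viability measure; nearly all actives have a fitted effect of over 70% in size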
# Procedure, shortened: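 Rat S16 Schwann cells without reporter constructs received compound or DMSO for 24 h at 37 °C under 5% CO2. Cellular ATP was then quantified by CellTiter-Glo luminescence, with vehicle wells defined as 0% activity and cell-free wells as reference.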
# CP260 = assay: qHTS profiling for inhibitors of Plasmodium falciparum proliferation (AID 504749); also: nearly all actives have a fitted effect of over 60% in size; also: potency is read from the fitted curve at half-maximal effect; conditions: P. falciparum in erythrocytes, SYBR Green DNA, 72 h; series mostly up to 12.8 µM
# Procedure, shortened: as §1
# Sequence of Glucocorticoid receptor (Homo sapiens) (P04150 whole entry, looked up): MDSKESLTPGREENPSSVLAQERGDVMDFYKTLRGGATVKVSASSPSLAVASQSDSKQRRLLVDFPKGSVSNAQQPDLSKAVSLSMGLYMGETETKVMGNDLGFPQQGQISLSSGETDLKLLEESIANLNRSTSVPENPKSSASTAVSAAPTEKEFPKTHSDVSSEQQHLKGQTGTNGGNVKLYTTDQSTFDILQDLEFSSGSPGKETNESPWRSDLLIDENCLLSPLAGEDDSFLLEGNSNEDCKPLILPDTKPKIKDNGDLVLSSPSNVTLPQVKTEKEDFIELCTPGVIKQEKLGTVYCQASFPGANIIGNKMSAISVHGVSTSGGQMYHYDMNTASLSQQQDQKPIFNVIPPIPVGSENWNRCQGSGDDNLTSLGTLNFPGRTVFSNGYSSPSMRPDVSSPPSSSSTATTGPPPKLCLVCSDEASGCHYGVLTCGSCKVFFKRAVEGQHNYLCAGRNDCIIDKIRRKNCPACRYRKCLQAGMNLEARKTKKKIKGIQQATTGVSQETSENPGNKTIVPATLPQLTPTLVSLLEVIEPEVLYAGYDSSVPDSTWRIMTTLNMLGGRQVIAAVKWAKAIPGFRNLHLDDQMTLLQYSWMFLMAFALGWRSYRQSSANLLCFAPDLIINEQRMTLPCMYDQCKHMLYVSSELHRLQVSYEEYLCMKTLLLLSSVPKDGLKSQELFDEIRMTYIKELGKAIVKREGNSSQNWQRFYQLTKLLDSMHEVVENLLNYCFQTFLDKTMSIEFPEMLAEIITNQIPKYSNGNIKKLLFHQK
SMILES,Potency [1],Potency (ATS189),Potency (ATS95),Potency (CP194),Potency (CP201),Potency (CP237),Potency (CP250),Potency (CP266),Potency (CP286),Potency (CP315),Potency (DIV17),Potency (GB4),Potency (HB3),Potency (P93_24),Potency (P94_40),Potency (PAD),Potency (TAB109),Potency (TAB165),outcome [2],Potency (CP260)
COC(=O)C1=C(C)NC(C)=C(C(=O)OCCN(C)Cc2ccccc2)[C@H]1c1cccc([N+](=O)[O-])c1,> 20600 nM,,,,,,,,,,,,,,,,,,,
CC(=O)N[C@H](CC(C)C)C(=O)O,,inactive,inactive,inactive,inactive,inactive,inactive,inactive,inactive,inactive,inactive,inactive,inactive,inactive,inactive,inactive,inactive,inactive,,
CC1(C)OC2CO[C@]3(COS(N)(=O)=O)OC(C)(C)OC3C2O1 (stereo partly specified),,inactive,inactive,inactive,inactive,inactive,inactive,inactive,inactive,inactive,inactive,inactive,inactive,inactive,inactive,inactive,inactive,inactive,inactive,inactive
CC/C=C\C[C@H]1C(=O)CC[C@@H]1CC(=O)O,> 46000 nM,,,,,,,,,,,,,,,,,,,
CCC(C)C(=O)OC1CCC=C2C=CC(C)C(CCC3CC(O)CC(=O)O3)[C@@H]21 (stereo partly specified),,inactive,inactive,inactive,inactive,inactive,inactive,inactive,inactive,inactive,inactive,inactive,inactive,inactive,inactive,inactive,inactive,inactive,inactive,inactive
COC1C=CO[C@@]2(C)Oc3c(C)c(O)c4c(O)c(c(C=NN5CCN(C)CC5)c(O)c4c3C2=O)NC(=O)/C(C)=C\C=CC(C)C(O)[C@@H](C)C(O)C(C)[C@H](OC(C)=O)C1C (stereo partly specified),,1580 nM (active),2510 nM (active),4780 nM (active),5360 nM (active),355 nM (active),6310 nM (active),6750 nM (active),2510 nM (active),4780 nM (active),269 nM (active),953 nM (active),447 nM (active),251 nM (active),282 nM (active),282 nM (active),2000 nM (active),141 nM (active),inactive,1410 nM (active)
Nc1ncnc2c1nc(Br)n2[C@H]1O[C@H]2COP(=O)(O)O[C@H]2[C@@H]1O,> 46000 nM,,,,,,,,,,,,,,,,,,,
C[C@]1(c2ccccc2)OC(C(=O)O)=CC1=O,,inactive,inactive,inactive,inactive,inactive,inactive,inactive,inactive,inactive,inactive,inactive,inactive,inactive,inactive,inactive,inactive,inactive,inactive,inactive
CNC1C(OC2C(O[C@@H]3C(O)C(O)[C@@H](N=C(N)N)C(O)C3N=C(N)N)OC(C)[C@@]2(O)CO)OC(CO)C(O)C1O (stereo partly specified),,inactive,inactive,inactive,inactive,inactive,inactive,inactive,inactive,inactive,inactive,inactive,inactive,inactive,inactive,,inactive,inactive,inactive,inactive
COc1ccc(CC(N)C(=O)NC2C(CO)OC(n3cnc4c(N(C)C)ncnc43)C2O)cc1 (stereo unspecified),,794 nM (active),1000 nM (active),1070 nM (active),1510 nM (active),891 nM (active),1260 nM (active),1200 nM (active),891 nM (active),849 nM (active),757 nM (active),675 nM (active),1000 nM (active),708 nM (active),891 nM (active),447 nM (active),891 nM (active),794 nM (active),,891 nM (active)
C[C@]12C=CC(=O)C=C1CCC1C2C(O)C[C@]2(C)C1CC[C@]2(O)C(=O)CO (stereo partly specified),,inactive,inactive,inactive,inactive,inactive,inactive,inactive,inactive,inactive,inactive,inactive,inactive,inactive,inactive,inactive,inactive,inactive,inactive,inactive
